Laboratory results taken from PubChem BioAssay AID1159580 (chemical genetic matrix, 2015).
Screen size: about 5,500 compounds; about 2,000 (36%) were called active. Not shown: some 18% with an inconclusive outcome. The list shows a part of the results. Values without a mark were called inactive. Cut-off read from the data, not from the text of the source: active = normalized growth mostly below about 0.91 (no sharp cut-off); inconclusive = no clear call, values can overlap the other calls; inactive = mostly above about 0.92.

Experiment: chemical genetic growth profiling, strain panel (AID 1159580);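 note: tested at 20 µM; growth read once vehicle control cultures reached saturation at 30 °C; 1 = growth at the plate median or of vehicle wells; lower values mean less growth of the strain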
Details: growth OD
[1] = S. cerevisiae deletion strains, locus YBR229C, strain ROT2, stronger effect = lower value
[2] = S. cerevisiae deletion strains, locus YCL061C, strain MRC1, stronger effect = lower value
[3] = S. cerevisiae deletion strains, locus YDL101C, strain DUN1, stronger effect = lower value
[4] = S. cerevisiae deletion strains, locus YDR150W, strain NUM1, stronger effect = lower value
[5] = S. cerevisiae deletion strains, locus YEL061C, strain CIN8, stronger effect = lower value
[6] = S. cerevisiae deletion strains, locus YGR078C, strain PAC10, stronger effect = lower value
[7] = S. cerevisiae deletion strains, locus YHR030C, strain SLT2, stronger effect = lower value
[8] = S. cerevisiae deletion strains, locus YHR087W, strain rtc3, stronger effect = lower value
[9] = S. cerevisiae deletion strains, locus YJR043C, strain POL32, stronger effect = lower value
[10] = S. cerevisiae deletion strains, locus YJR075W, strain HOC1, stronger effect = lower value
[11] = S. cerevisiae deletion strains, locus YLR039C, strain RIC1, stronger effect = lower value
[12] = S. cerevisiae deletion strains, locus YLR058C, strain SHM2 (second series), stronger effect = lower value
[13] = S. cerevisiae deletion strains, locus YLR085C, strain ARP6, stronger effect = lower value
[14] = S. cerevisiae deletion strains, locus YLR262C, strain YPT6, stronger effect = lower value
[15] = S. cerevisiae deletion strains, locus YML094W, strain GIM5, stronger effect = lower value
[16] = S. cerevisiae deletion strains, locus YMR219W, strain ESC1, stronger effect = lower value
[17] = S. cerevisiae deletion strains, locus YMR263W, strain SAP30, stronger effect = lower value
[18] = S. cerevisiae deletion strains, locus YNL153C, strain GIM3, stronger effect = lower value
[19] = S. cerevisiae deletion strains, locus YNL298W, strain CLA4 (second series), stronger effect = lower value
[20] = S. cerevisiae deletion strains, locus YNL322C, strain KRE1, stronger effect = lower value
[21] = S. cerevisiae deletion strains, locus YNR030W, strain Alg12, stronger effect = lower value
[22] = S. cerevisiae deletion strains, locus YPL055C, strain LGE1, stronger effect = lower value
[23] = S. cerevisiae deletion strains, locus YPL241C, strain CIN2, stronger effect = lower value
[24] = S. cerevisiae deletion strains, locus YPR135W, strain CTF4, stronger effect = lower value
[25] = S. cerevisiae strains, strain wild type, stronger effect = lower value

CCOC(=O)c1c[nH]c2c(F)cccc2c1=O
normalized growth [1]: 1 | normalized growth [2]: 0.985 | normalized growth [3]: 0.963 | normalized growth [4]: 0.963 | normalized growth [5]: 1.04 | normalized growth [6]: 0.982 | normalized growth [7]: 1.03 | normalized growth [8]: 1.02 | normalized growth (S. cerevisiae deletion strains, locus YJL187C, strain SWE1, stronger effect = lower value): 1.01 | normalized growth [9]: 0.988 | normalized growth [10]: 0.973 | normalized growth (S. cerevisiae deletion strains, locus YKL190W, strain CNB1, stronger effect = lower value): 0.993 | normalized growth [11]: 1.06 | normalized growth [12]: 1.01 | normalized growth [13]: 1.03 | normalized growth [14]: 1.04 | normalized growth [15]: 1.02 | normalized growth [16]: 0.997 | normalized growth [17]: 1.01 | normalized growth [18]: 0.973 | normalized growth [19]: 0.981 | normalized growth [20]: 0.996 | normalized growth [21]: 0.978 | normalized growth [22]: 1.02 | normalized growth [23]: 0.962 | normalized growth [24]: 0.985 | normalized growth [25]: 0.989

Cc1cc(NC(=O)Nc2cccc(C(F)(F)F)c2)n(C)n1
normalized growth (S. cerevisiae deletion strains, locus YAL013W, strain DEP1, stronger effect = lower value): 1 | normalized growth [1]: 0.997 | normalized growth [2]: 1.01 | normalized growth [3]: 0.983 | normalized growth [4]: 0.998 | normalized growth [5]: 1.01 | normalized growth [6]: 1.01 | normalized growth [7]: 1.08 | normalized growth [8]: 0.989 | normalized growth [9]: 0.998 | normalized growth [10]: 0.992 | normalized growth [11]: 1.02 | normalized growth [12]: 1.01 | normalized growth [13]: 0.986 | normalized growth [14]: 1.09 | normalized growth [15]: 0.987 | normalized growth [16]: 1 | normalized growth [17]: 1.01 | normalized growth [18]: 0.998 | normalized growth [19]: 0.991 | normalized growth [20]: 1.01 | normalized growth [21]: 1 | normalized growth (S. cerevisiae deletion strains, locus YOL006C, strain TOP1, stronger effect = lower value): 1 | normalized growth [22]: 0.989 | normalized growth [23]: 0.981 | normalized growth [24]: 1.08 | normalized growth [25]: 0.986

CC(C)Sc1c(Cl)cccc1NC(=O)Nc1ccccc1
normalized growth (S. cerevisiae deletion strains, locus YAR019C, strain CDC15, stronger effect = lower value): 0.971 | normalized growth (S. cerevisiae deletion strains, locus YBL105C, strain PKC1, stronger effect = lower value): 0.97 | normalized growth (S. cerevisiae deletion strains, locus YBR135W, strain CKS1, stronger effect = lower value): 0.96 | normalized growth (S. cerevisiae deletion strains, locus YBR136W, strain MEC1, stronger effect = lower value): 0.959 | normalized growth (S. cerevisiae deletion strains, locus YBR160W, strain CDC28, stronger effect = lower value): 0.962 | normalized growth (S. cerevisiae deletion strains, locus YDL017W, strain CDC7, stronger effect = lower value): 0.968 | normalized growth (S. cerevisiae deletion strains, locus YDL028C, strain MPS1, stronger effect = lower value): 0.962 | normalized growth [3]: 0.976 | normalized growth (S. cerevisiae deletion strains, locus YDL108W, strain KIN28, stronger effect = lower value): 0.966 | normalized growth (S. cerevisiae deletion strains, locus YDL132W, strain cdc53, stronger effect = lower value): 0.974 | normalized growth (S. cerevisiae deletion strains, locus YDL214C, strain PRR2, stronger effect = lower value): 0.871 | normalized growth (S. cerevisiae deletion strains, locus YDR052C, strain DBF4, stronger effect = lower value): 0.973 | normalized growth (S. cerevisiae deletion strains, locus YDR054C, strain cdc34, stronger effect = lower value): 0.959 | normalized growth (S. cerevisiae deletion strains, locus YDR226W, strain ADK1, stronger effect = lower value): 0.976 | normalized growth (S. cerevisiae deletion strains, locus YDR477W, strain SNF1, stronger effect = lower value): 0.867 | normalized growth (S. cerevisiae deletion strains, locus YER123W, strain YCK3, stronger effect = lower value): 0.813 | normalized growth (S. cerevisiae deletion strains, locus YER133W, strain GLC7, stronger effect = lower value): 0.899 | normalized growth (S. cerevisiae deletion strains, locus YFL009W, strain cdc4, stronger effect = lower value): 0.97 | normalized growth (S. cerevisiae deletion strains, locus YFL029C, strain CAK1, stronger effect = lower value): 0.964 | normalized growth (S. cerevisiae deletion strains, locus YFR003C, strain YPI1, stronger effect = lower value): 0.957 | normalized growth (S. cerevisiae deletion strains, locus YFR019W, strain FAB1, stronger effect = lower value): 0.872 | normalized growth (S. cerevisiae deletion strains, locus YFR028C, strain CDC14, stronger effect = lower value): 0.963 | normalized growth (S. cerevisiae deletion strains, locus YGR040W, strain KSS1, stronger effect = lower value): 0.843 | normalized growth (S. cerevisiae deletion strains, locus YGR052W, strain FMP48, stronger effect = lower value): 0.937 | normalized growth (S. cerevisiae deletion strains, locus YGR092W, strain DBF2, stronger effect = lower value): 0.836 | normalized growth [7]: 0.666 (active) | normalized growth (S. cerevisiae deletion strains, locus YHR079C, strain IRE1, stronger effect = lower value): 0.898 | normalized growth (S. cerevisiae deletion strains, locus YHR082C, strain KSP1, stronger effect = lower value): 0.858 | normalized growth (S. cerevisiae deletion strains, locus YHR205W, strain SCH9, stronger effect = lower value): 0.788 | normalized growth (S. cerevisiae deletion strains, locus YIL147C, strain SLN1, stronger effect = lower value): 0.964 | normalized growth (S. cerevisiae deletion strains, locus YJL095W, strain BCK1, stronger effect = lower value): 0.803 | normalized growth (S. cerevisiae deletion strains, locus YJL128C, strain PBS2, stronger effect = lower value): 0.966 | normalized growth (S. cerevisiae deletion strains, locus YJL157C, strain FAR1, stronger effect = lower value): 0.895 | normalized growth (S. cerevisiae deletion strains, locus YJR016C, strain ILV3, stronger effect = lower value): 0.97 | normalized growth (S. cerevisiae deletion strains, locus YJR066W, strain TOR1 (second series), stronger effect = lower value): 0.915 | normalized growth (S. cerevisiae deletion strains, locus YJR066W, strain TOR1, stronger effect = lower value): 0.835 | normalized growth (S. cerevisiae deletion strains, locus YKL048C, strain ELM1, stronger effect = lower value): 0.874 | normalized growth (S. cerevisiae deletion strains, locus YKL067W, strain YNK1, stronger effect = lower value): 0.892 | normalized growth (S. cerevisiae deletion strains, locus YKL101W, strain HSL1, stronger effect = lower value): 0.891 | normalized growth (S. cerevisiae deletion strains, locus YKL193C, strain SDS22, stronger effect = lower value): 0.963 | normalized growth (S. cerevisiae deletion strains, locus YKL203C, strain TOR2, stronger effect = lower value): 0.891 | normalized growth (S. cerevisiae deletion strains, locus YLR113W, strain HOG1, stronger effect = lower value): 0.765 (active) | normalized growth (S. cerevisiae deletion strains, locus YLR133W, strain CKI1, stronger effect = lower value): 0.857 | normalized growth (S. cerevisiae deletion strains, locus YLR403W, strain SFP1, stronger effect = lower value): 0.863 | normalized growth (S. cerevisiae deletion strains, locus YML070W, strain DAK1, stronger effect = lower value): 0.869 | normalized growth (S. cerevisiae deletion strains, locus YMR001C, strain CDC5, stronger effect = lower value): 0.967 | normalized growth (S. cerevisiae deletion strains, locus YMR205C, strain PFK2 (second series), stronger effect = lower value): 0.863 | normalized growth (S. cerevisiae deletion strains, locus YMR277W, strain FCP1, stronger effect = lower value): 0.962 | normalized growth (S. cerevisiae deletion strains, locus YNL006W, strain LST8, stronger effect = lower value): 0.975 | normalized growth (S. cerevisiae deletion strains, locus YNL020C, strain ARK1, stronger effect = lower value): 0.861 | normalized growth (S. cerevisiae deletion strains, locus YNL161W, strain CBK1, stronger effect = lower value): 0.975 | normalized growth (S. cerevisiae deletion strains, locus YNL183C, strain NPR1, stronger effect = lower value): 0.827 | normalized growth (S. cerevisiae deletion strains, locus YNL207W, strain RIO2, stronger effect = lower value): 0.965 | normalized growth (S. cerevisiae deletion strains, locus YNL222W, strain SSU72, stronger effect = lower value): 0.964 | normalized growth (S. cerevisiae deletion strains, locus YNL307C, strain MCK1 (second series), stronger effect = lower value): 0.771 | normalized growth (S. cerevisiae deletion strains, locus YOL078W, strain AVO1, stronger effect = lower value): 0.964 | normalized growth (S. cerevisiae deletion strains, locus YOL136C, strain PFK27, stronger effect = lower value): 0.86 | normalized growth (S. cerevisiae deletion strains, locus YOR061W, strain CKA2, stronger effect = lower value): 0.895 | normalized growth (S. cerevisiae deletion strains, locus YOR119C, strain RIO1, stronger effect = lower value): 0.935 | normalized growth (S. cerevisiae deletion strains, locus YOR231W, strain MKK1, stronger effect = lower value): 0.883 | normalized growth (S. cerevisiae deletion strains, locus YOR329C, strain SCD5, stronger effect = lower value): 0.966 | normalized growth (S. cerevisiae deletion strains, locus YPL031C, strain PHO85, stronger effect = lower value): 0.853 | normalized growth (S. cerevisiae deletion strains, locus YPL153C, strain RAD53, stronger effect = lower value): 0.867 | normalized growth (S. cerevisiae deletion strains, locus YPL204W, strain HRR25, stronger effect = lower value): 0.839 | normalized growth (S. cerevisiae deletion strains, locus YPL209C, strain IPL1, stronger effect = lower value): 0.973 | normalized growth (S. cerevisiae deletion strains, locus YPL256C, strain CLN2, stronger effect = lower value): 0.803 (active) | normalized growth (S. cerevisiae deletion strains, locus YPR025C, strain CCL1, stronger effect = lower value): 0.961 | normalized growth (S. cerevisiae deletion strains, locus YPR106W, strain ISR1, stronger effect = lower value): 0.964 | normalized growth (S. cerevisiae deletion strains, locus YPR111W, strain DBF20, stronger effect = lower value): 0.951 | normalized growth (S. cerevisiae deletion strains, strain NNK1, stronger effect = lower value): 0.942 | normalized growth (S. cerevisiae deletion strains, strain TSCII, stronger effect = lower value): 0.963
